Test results taken from the supplement of paper PMC9135407.
“And” between values parts separate entries of the source, which are not always exact repeats. Identical values can stand only once. Counter-ions that a name gives are not always drawn. Hit rate of the full screen: of about 5,800 compounds, about 620 (11%) showed activity. The list comes from a sample in which actives are over-represented; it also holds similar structures and randomly drawn compounds. Values without a mark were called inactive.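 Rule for the calls: active = score above a cut-off or among the top three wells of a plate; in these data no inactive exceeds 0.85.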

System: primary human hepatic stellate cells (donor 1)
Experiment: scaled lipid accumulation score (0 = DMSO-like, 1 = nortriptyline-like); higher = stronger HSC inactivation (lipid re-accumulation), active = hit call of the paper
Details: 48 h
Protocol: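 Primary lipid accumulation screen in primary human hepatic stellate cell myofibroblasts (donor 1, passage 8) in 384-well plates. 100 nL of library compound was pin-transferred into 30 µL medium in duplicate, and cells were treated for 48 h. The 'Scaled' score combines distance from plate baseline, toxicity and reproducibility penalties, and is normalised to nortriptyline (positive) and DMSO (negative) controls on each plate. A hit is defined as scaled >0.85 or among the top 3 wells per plate.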

[1] = library stock concentration: 10 mM
[2] = library stock concentration: 80 uM
[3] = library stock concentration: 400 uM
[4] = library stock concentration: 2 mM
[5] = library stock concentration: 3.33 mM
[6] = library stock concentration: 1 mM
[7] = library stock concentration: 100 uM

Compound: CC(C)(C)c1ccc(S(=O)(=O)/C=C/C#N)cc1 [listing 1 of 2 here]
- scaled lipid accumulation score [1]: 1.12 (active)

Compound: Cc1ccc(S(=O)(=O)/C=C/C#N)cc1 [listing 1 of 2 here]
- scaled lipid accumulation score [1]: 0.931 (active)

Compound: CC(C)(C)c1ccc(S(=O)(=O)/C=C/C#N)cc1 [listing 2 of 2 here]
- scaled lipid accumulation score [1]: 0.172

Compound: Cc1ccc(S(=O)(=O)/C=C/C#N)cc1 [listing 2 of 2 here]
- scaled lipid accumulation score [2]: ≤ -0.001
- scaled lipid accumulation score [3]: ≤ -0.001
- scaled lipid accumulation score [4]: 0.813
- scaled lipid accumulation score [5]: 0.807
- scaled lipid accumulation score [1]: 0.729 and 0.437
- scaled lipid accumulation score (library stock concentration: 24.1 mM): 0.648

Compound: CC(C)(C)c1ccc(S(=O)(=O)Nc2ccc(-n3ccnc3)cc2)cc1 [Stem-Cell Factor/c-Kit Inhibitor, ISCK03]
- scaled lipid accumulation score [5]: ≤ 0

Compound: Cc1ccc(S(=O)(=O)C=CC#N)cc1
- scaled lipid accumulation score [5]: 0.718
- scaled lipid accumulation score [1]: 0.445

Compound: Cc1cc2c(C(=O)NCC(C)c3ccccc3)c(O)c(O)cc2c(O)c1-c1c(C)cc2c(C(=O)NCC(C)c3ccccc3)c(O)c(O)cc2c1O (centres undefined) [Sabutoclax]
- scaled lipid accumulation score [5]: 0.768
- scaled lipid accumulation score [1]: 0.582

Compound: COc1cc(CCc2cc(NC(=O)c3ccc(N4CC(C)NC(C)C4)cc3)n[nH]2)cc(OC)c1 (centres undefined)
- scaled lipid accumulation score [2]: ≤ -0.016
- scaled lipid accumulation score [3]: ≤ -0.016
- scaled lipid accumulation score [4]: 0.369
- scaled lipid accumulation score [5]: 0.476
- scaled lipid accumulation score [1]: 0.5

Compound: CC(Cc1ccccc1)Nc1ncnc2c1ncn2C1OC(CO)C(O)C1O (stereo not drawn) [R(-)-N6-(2-Phenylisopropyl)adenosine]
- scaled lipid accumulation score [1]: ≤ -0.055

Compound: N#Cc1c(O)c2c(-c3ccc(-c4ccccc4O)cc3)csc2[nH]c1=O
- scaled lipid accumulation score [5]: 0.004
- scaled lipid accumulation score [1]: ≤ 0 and 0.001

Compound: CC1(C)S[C@@H]2[C@H](NC(=O)COc3ccccc3)C(=O)N2[C@H]1C(=O)O [Penicillin V]
- scaled lipid accumulation score [1]: ≤ 0

Compound: CC1(C)S[C@@H]2[C@H](NC(=O)COc3ccccc3)C(=O)N2[C@H]1C(=O)O [Penicillin v potassium]
- scaled lipid accumulation score (library stock concentration: 5.1 mM): 0.003
- scaled lipid accumulation score [1]: ≤ 0

Compound: Cc1ccc(Sc2cncc3sc(C(N)=O)cc23)cc1
- scaled lipid accumulation score [5]: 0.183
- scaled lipid accumulation score [1]: 0.478 and 0.373

Compound: CCOC(=O)CCC(=O)O[C@H]1[C@H](O[C@@H]2[C@@H](C)[C@H](O[C@H]3C[C@@](C)(OC)[C@@H](O)[C@H](C)O3)[C@@H](C)C(=O)O[C@H](CC)[C@@](C)(O)[C@H](O)[C@@H](C)C(=O)[C@H](C)C[C@@]2(C)O)O[C@H](C)C[C@@H]1N(C)C [Eryped]
- scaled lipid accumulation score [1]: ≤ 0

Compound: CCOC(=O)CCC(=O)O[C@H]1[C@H](O[C@@H]2[C@@H](C)[C@H](O[C@H]3C[C@@](C)(OC)[C@@H](O)[C@H](C)O3)[C@@H](C)C(=O)O[C@H](CC)[C@@](C)(O)[C@H](O)[C@@H](C)C(=O)[C@H](C)C[C@@]2(C)O)O[C@H](C)C[C@@H]1N(C)C [Erythromycin ethylsuccinate]
- scaled lipid accumulation score (library stock concentration: 2.3 mM): ≤ -0.001
- scaled lipid accumulation score [1]: ≤ 0

Compound: Cl.Cl.c1ccc2c(NCCCCCCCNc3c4c(nc5ccccc35)CCCC4)c3c(nc2c1)CCCC3 [bis(7)-Tacrine]
- scaled lipid accumulation score [6]: 1.11 (active)

Compound: Nc1c2c(nc3ccccc13)CCCC2O (centres undefined) [Hydroxytacrine maleate]
- scaled lipid accumulation score (library stock concentration: 9.3 mM): ≤ -0.006
- scaled lipid accumulation score [1]: 0.056

Compound: Nc1c2c(nc3ccccc13)CCCC2 [Tacrine hydrochloride]
- scaled lipid accumulation score [1]: 0.064

Compound: Nc1c2c(nc3ccccc13)CCCC2
- scaled lipid accumulation score (library stock concentration: 9.7 mM): 0.039

Compound: Nc1c2c(nc3ccccc13)CCCC2 [Tacrine (hydrochloride)]
- scaled lipid accumulation score [6]: 0.026

Compound: Nc1c2c(nc3ccccc13)CCCC2 [9-Amino-1,2,3,4-tetrahydroacridine hydrochloride]
- scaled lipid accumulation score [1]: 0.401

Compound: CCCCCC(=O)CC[C@H]1C=CC(=O)[C@@H]1C/C=C\CCCC(=O)O [13,14-dihydro-15-keto Prostaglandin A2]
- scaled lipid accumulation score [6]: ≤ 0

Compound: CCCCC[C@H](O)/C=C/[C@H]1C2CC(CO2)[C@@H]1C/C=C/CCCC(=O)O (some centres undefined)
- scaled lipid accumulation score [6]: ≤ 0

Compound: CCCCC[C@](C)(O)/C=C/[C@@H]1[C@@H](C/C=C\CCCC(=O)O)[C@@H](O)C[C@H]1O [15(S)-15-methyl Prostaglandin F2.alpha.]
- scaled lipid accumulation score [6]: ≤ 0

Compound: CCCCC/C=C\C/C=C\CC1OC1C/C=C\CCCC(=O)O (centres undefined) [8,9-Epoxyeicosatrienoic acid]
- scaled lipid accumulation score [7]: ≤ -0.021

Compound: CNC(=O)c1cc(Oc2ccc(NC(=O)Nc3ccc(Cl)c(C(F)(F)F)c3)c(F)c2)ccn1 [Regorafenib]
- scaled lipid accumulation score [2]: ≤ -0.016
- scaled lipid accumulation score [3]: 0.033
- scaled lipid accumulation score [4]: ≤ -0.016
- scaled lipid accumulation score [1]: ≤ -0.016

Compound: CNC(=O)c1cc(Oc2ccc(NC(=O)Nc3ccc(Cl)c(C(F)(F)F)c3)cc2)ccn1 [Sorafenib Tosylate]
- scaled lipid accumulation score [5]: 0.005
- scaled lipid accumulation score [1]: ≤ 0

Compound: CNC(=O)c1cc(Oc2ccc(NC(=O)Nc3ccc(Cl)c(C(F)(F)F)c3)cc2)ccn1
- scaled lipid accumulation score [2]: 0.04
- scaled lipid accumulation score [3]: 0.075
- scaled lipid accumulation score [4]: ≤ 0
- scaled lipid accumulation score [1]: 0.672

Compound: CNC(=O)c1cc(Oc2ccc(NC(=O)Nc3ccc(Cl)c(C(F)(F)F)c3)c(F)c2)ccn1 [Regorafenib (BAY 73-4506)]
- scaled lipid accumulation score [5]: ≤ 0
- scaled lipid accumulation score [1]: ≤ 0

Compound: CNC(=O)c1cc(Oc2ccc(NC(=O)Nc3ccc(Cl)c(C(F)(F)F)c3)cc2)ccn1 [Sorafenib  (Nexavar, BAY43-9006) (0.4 mM)]
- scaled lipid accumulation score [3]: 0.021

Compound: CNC(=O)c1cc(Oc2ccc(NC(=O)Nc3ccc(Cl)c(C(F)(F)F)c3)cc2)ccn1 [Sorafenib]
- scaled lipid accumulation score [5]: ≤ 0
- scaled lipid accumulation score [1]: ≤ 0

Compound: CNC(=O)c1cc(Oc2ccc(NC(=O)Nc3ccc(Cl)c(C(F)(F)F)c3)cc2)ccn1 [Sorafenib (Nexavar, BAY43-9006) (10 mM)]
- scaled lipid accumulation score [1]: 1.21 (active)

Compound: CNC(=O)c1cc(Oc2ccc(NC(=O)Nc3ccc(Cl)c(C(F)(F)F)c3)cc2)ccn1 [Sorafenib  (Nexavar, BAY43-9006) (2 mM)]
- scaled lipid accumulation score [4]: 0.299

Compound: CC1(C(=O)O)NCCc2cc(O)c(O)cc21 (centres undefined) [Salsolinol-1-carboxylic acid]
- scaled lipid accumulation score [1]: 0.05

Compound: NC/C=C/C(=O)O [(E)-4-amino-2-butenoic acid]
- scaled lipid accumulation score [1]: ≤ 0

Compound: CN(C)C(=O)Nc1cccc(-c2ccc(N(C)C)cc2)c1 [Atglistatin]
- scaled lipid accumulation score [5]: 0.012
- scaled lipid accumulation score [1]: 0.076

Compound: CCn1cc(-c2ccnc3[nH]c(-c4cccc(CN(C)C)c4)cc23)c(-c2ccc(NC(=O)N(C)C)cc2)n1 [listing 1 of 2 here]
- scaled lipid accumulation score [1]: 0.863 (active)

Compound: CCn1cc(-c2ccnc3[nH]c(-c4cccc(CN(C)C)c4)cc23)c(-c2ccc(NC(=O)N(C)C)cc2)n1 [listing 2 of 2 here]
- scaled lipid accumulation score [2]: ≤ 0
- scaled lipid accumulation score [3]: ≤ 0
- scaled lipid accumulation score [4]: 0.222

Compound: NCCNCCNCCN [Trientine hydrochloride]
- scaled lipid accumulation score (library stock concentration: 9.1 mM): ≤ 0

Compound: CC(=O)Oc1ccc2c(c1)CC[C@@H]1[C@@H]2CC[C@]2(C)[C@@H](OC(C)=O)CC[C@@H]12 [Estradiol diacetate]
- scaled lipid accumulation score [1]: ≤ 0

Compound: N#C[C@@H]1C[C@@H]2C[C@@H]2N1C(=O)[C@@H](N)C12CC3CC(CC(O)(C3)C1)C2
- scaled lipid accumulation score [1]: ≤ 0

Compound: N#C[C@@H]1C[C@@H]2C[C@@H]2N1C(=O)[C@@H](N)C12CC3CC(CC(O)(C3)C1)C2 [Saxagliptin]
- scaled lipid accumulation score [5]: ≤ 0
- scaled lipid accumulation score [1]: ≤ 0

Compound: O=C(O)CCC/C=C\C[C@H]1C(=O)C[C@@H](O)[C@@H]1/C=C/[C@@H](O)Cc1ccccc1 [16-phenyl tetranor Prostaglandin E2]
- scaled lipid accumulation score [6]: ≤ 0

Compound: CCCCn1c(=O)c2[nH]c(C34CC5CC(CC3C5)C4)nc2n(CCCO)c1=O
- scaled lipid accumulation score [1]: ≤ -0.001

Compound: CN1CCN2c3ccccc3Cc3ccccc3C2C1.Cl (centres undefined) [Mianserin hydrochloride]
- scaled lipid accumulation score [1]: 0.869 (active)

Compound: CN1CCN2c3ncccc3Cc3ccccc3C2C1 (centres undefined) [Mirtazepine]
- scaled lipid accumulation score [1]: 0.053

Compound: CN1CCN2c3ncccc3Cc3ccccc3C2C1 (centres undefined) [mirtazapine]
- scaled lipid accumulation score [1]: 0.317

Compound: CN1CCN2c3ccccc3Cc3ccccc3C2C1 (centres undefined) [Mianserine hydrochloride]
- scaled lipid accumulation score: 0.681

Compound: CN1CCN2c3ncccc3Cc3ccccc3C2C1 (centres undefined) [Mirtazapine]
- scaled lipid accumulation score [5]: ≤ 0
- scaled lipid accumulation score [1]: 0.104

Compound: CN1CCN2c3ncccc3Cc3ccccc3C2C1 (centres undefined)
- scaled lipid accumulation score [1]: 0.409

Compound: CN1CCN2c3ccccc3Cc3ccccc3C2C1 (centres undefined) [Mianserin hcl]
- scaled lipid accumulation score (library stock concentration: 7.6 mM): 0.348

Compound: CN1CCN2c3ccccc3Cc3ccccc3C2C1 (centres undefined) [Mianserin HCl]
- scaled lipid accumulation score [5]: 0.172
- scaled lipid accumulation score [1]: 0.188

Compound: CN1CCN2c3ccccc3Cc3ccccc3C2C1 (centres undefined) [Mianserin hydrochloride]
- scaled lipid accumulation score (library stock concentration: 6.6 mM): 0.236
- scaled lipid accumulation score [1]: 0.398

Compound: Cc1c(C)c2c(c(C)c1O)CC[C@@](C)(CCC[C@H](C)CCC[C@H](C)CCCC(C)C)O2 (racemic) [Tocopherol (R,S)]
- scaled lipid accumulation score: ≤ 0

Compound: CN1CCN(c2c(F)cc3c(=O)c(C(=O)O)cn(CCF)c3c2F)CC1 [Fleroxacin]
- scaled lipid accumulation score (library stock concentration: 5.4 mM): ≤ 0

Compound: CCCCCC(=O)/C=C/C=C\C/C=C\C/C=C\CCCC(=O)O [15-Ketoicosatetraenoic acid]
- scaled lipid accumulation score [7]: ≤ -0.021

Compound: COc1ccc(CNC(=O)Nc2ncc([N+](=O)[O-])s2)cc1 [listing 1 of 2 here]
- scaled lipid accumulation score [5]: 0.006

Compound: COc1ccc(CNC(=O)Nc2ncc([N+](=O)[O-])s2)cc1 [listing 2 of 2 here]
- scaled lipid accumulation score [1]: 0.864 (active)

Compound: CC(=O)Nc1ncc([N+](=O)[O-])s1 [Nithiamide]
- scaled lipid accumulation score [5]: ≤ 0
- scaled lipid accumulation score [1]: ≤ -0.001

Compound: CC(=O)Nc1ncc([N+](=O)[O-])s1
- scaled lipid accumulation score [1]: ≤ 0

Compound: COc1ccc(CNC(=O)Nc2ncc([N+](=O)[O-])s2)cc1 [GSK-3b Inhibitor VIII]
- scaled lipid accumulation score [5]: ≤ 0
